# The source made the active and inactive calls. No rule for the calls is given here.
# Target: Pantothenate synthetase (Mycobacterium tuberculosis (strain ATCC 25618 / H37Rv)) (UniProt P9WIL5)
# Assay: Coupled enzyme confirmation of inhibitors against recombinant Mtb PanC (AID 375);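 also: 0% = full reaction with vehicle and 100% = no enzyme background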
# Conditions: coupled enzyme assay; at 10 µM, stronger effect = higher value
# Chain of Pantothenate synthetase (Mycobacterium tuberculosis (strain ATCC 25618 / H37Rv)) (P9WIL5 whole entry, looked up): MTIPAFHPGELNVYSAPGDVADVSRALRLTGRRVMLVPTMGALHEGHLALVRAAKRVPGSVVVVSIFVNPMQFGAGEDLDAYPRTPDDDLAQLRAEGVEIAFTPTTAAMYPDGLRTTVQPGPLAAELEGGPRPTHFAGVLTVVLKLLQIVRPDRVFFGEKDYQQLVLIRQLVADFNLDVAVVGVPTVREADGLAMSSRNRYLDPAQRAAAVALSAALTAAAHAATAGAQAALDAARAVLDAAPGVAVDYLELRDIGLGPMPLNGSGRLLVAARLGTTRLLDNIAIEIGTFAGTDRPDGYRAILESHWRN
row,Structure (SMILES),inhibition
1,O=C(c1ccc(Cl)cc1)C1CCN(C(=O)NC2CCCCC2)CC1,0% (inactive)
2,Cc1nc2cc(N3CCCCC3)c(NC(=O)c3cccnc3)cc2c(=O)n1Cc1ccccc1,1% (inactive)
3,c1cnn(-c2cc(N3CCOCC3)ncn2)c1,0% (inactive)
4,O=C(COC(=O)c1cccc(S(=O)(=O)N2CCc3ccccc32)c1)NC1CCS(=O)(=O)C1 (stereo not given),0% (inactive)
5,Cc1cccc2cc(C#N)c(SCCN3CCCCC3)nc12,0% (inactive)
6,Cc1ccc(Cn2nnc3c(=O)[nH]c(C4CCN(C(=O)c5cccs5)CC4)nc32)cc1,0% (inactive)
7,CCc1ccccc1NC(=O)CSc1ncn[nH]1,0% (inactive)
8,O=C1c2ccccc2NC2CCCCCN12 (stereo not given),0% (inactive)
9,CCCC(=O)Nc1nc2ccc(S(N)(=O)=O)cc2s1,0% (inactive)
10,CCC(C)NC(=O)c1cc(CC(C)C)on1 (stereo not given),2% (inactive)
11,Cc1ccc(S(=O)(=O)N2CCOCC2)cc1C(=O)Nc1ccccn1,0% (inactive)
12,CCOCC(=O)Nc1sc2c(c1C(=O)OCC)CCCC2,0% (inactive)
13,CC(=O)c1c(C)[nH]c(C(=O)NC2=NCCS2)c1C,0% (inactive)
14,O=C(NCc1cccnc1)c1ccccc1Br,7% (inactive)
15,CCn1cnc2sc(C(=O)Nc3ccc4c(c3)OCO4)c(C)c2c1=O,4% (inactive)
16,O=C(Nc1ccc2c(c1)OCO2)c1cncc(Br)c1,8% (inactive)
17,COc1ccccc1-n1c(-c2cccnc2)n[nH]c1=S,0% (inactive)
18,CCN(C(=O)c1ccnc(C(C)(C)C)c1)c1ccccc1,0% (inactive)
19,O=C(Nc1ccc(NC(=O)c2ccco2)nc1)c1cccnc1,0% (inactive)
20,CN(C(=O)c1c(Cl)nc2sccn12)C1CCCCC1,0% (inactive)

row,Structure (SMILES),inhibition
1,OCCOCCN1CCN(C(c2ccccc2)c2ccc(Cl)cc2)CC1 (stereo not given),1% (inactive)
2,COc1ccccc1NC(=O)C(C)NS(=O)(=O)c1ccc(F)cc1 (stereo not given),0% (inactive)
3,c1ccc2c(c1)CCCC2C1=NCCN1 (stereo not given),0% (inactive)
4,CCCC1(C(=O)OC)NC(c2cc(OC)c(OC)c(OC)c2)C2C(=O)N(CC)C(=O)C21 (stereo not given),0% (inactive)
5,Cc1cc(C(=O)Nc2c(C)n(C)n(-c3ccccc3)c2=O)c(C)o1,0% (inactive)
6,CCOC(=O)c1ccc(NC(=O)CSCc2ccco2)cc1,0% (inactive)
7,N#CC1=C(N)C(C#N)(C#N)[C@H](c2ccsc2)[C@H]2COCC=C12,0% (inactive)
8,C1CNCCNCCNCCN1,0% (inactive)
9,COc1ccc(C(=O)Nc2cccc(-c3nc4ncccc4o3)c2C)cc1OC,2% (inactive)
10,CS(=O)(=O)N(CC(=O)NC1CC1)c1cccc(F)c1,0% (inactive)
11,O=C(C1CCN(S(=O)(=O)N2CCC3(CC2)OCCO3)CC1)N1CCOCC1,0% (inactive)
12,O=C1C=C(NCc2ccco2)C2(CCCCC2)O1,0% (inactive)
13,CCOC(=O)C1=C(C)NC(=O)NC1c1ccc(OCCO)c(OC)c1 (stereo not given),0% (inactive)
14,O=C(CSc1nnc(-c2cccnc2)o1)OC1CCCCC1,0% (inactive)
15,Cc1cc(Cl)cc2c1NC(=O)[C@]21[C@@H]2C(=O)N(Cc3ccccc3)C(=O)[C@@H]2[C@@H]2CCCN21,6% (inactive)
16,CCOC(=O)Cc1csc(NC(=O)CSc2nnc(-c3ccncc3)n2Cc2ccco2)n1,0% (inactive)
17,Cc1ccc(C)c(C(=O)NC2CC(C)(C)NC(C)(C)C2)c1,0% (inactive)
18,c1ccc(-c2cc(-c3nc(-c4ccccn4)no3)c3ccccc3n2)cc1,0% (inactive)
19,CC(C)(C)NC(=O)COC(=O)c1ccc(O)cc1,0% (inactive)
20,Fc1cccc(-c2cc3nc4c(c(N5CCN(c6cnccn6)CC5)n3n2)CCCC4)c1,0% (inactive)

# Source: PubChem BioAssay
